This note sets out measurements from PubChem BioAssay (NCI).

Some test systems named below: HCT-15 colon; HT29 colon; SNB-75 CNS; SNB-19 CNS; U251 CNS; PC-3 prostate; SK-MEL-5 melanoma; UACC-62 melanoma; LOX IMVI melanoma; SK-MEL-28 melanoma; SK-MEL-2 melanoma; EKVX NSCLC; SN12C renal; UO-31 renal; TK-10 renal; ACHN renal; CAKI-1 renal; A498 renal; CCRF-CEM leukemia; MOLT-4 leukemia.
Assay in all cases: NCI-60 one-dose screen, 48 h (100 = growth as untreated, 0 = no growth, -100 = all killed)
Common to all, as to conditions: 10 µM unless noted

The panel holds about 83,000 compounds, 20% with a hit somewhere; the sample as a whole holds those more often.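 In brief: 96-well plates, 48 h treatment, single concentration, percent growth endpoint.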 A number with no mark means an inactive call. The source made the active and inactive calls. Rule for the calls: active = growth percent below 10; inactive = the rest.

Turning to `N#Cc1ccc(O)c(C2=NCC(c3cccc(Oc4ccccc4)c3)O2)c1` (stereo not given), the growth in the experiment with HCT-15 colon was 26.8%; in the experiment on HT29 colon, 13.8%; in the experiment on SNB-75 CNS, 51.7%; in the experiment with SNB-19 CNS it was 22.3%; in the experiment with U251 CNS, 3.98% (active); in the experiment with PC-3 prostate it was 31.4%. For the same compound, the growth with SK-MEL-5 melanoma was 32.7%; with UACC-62 melanoma, -1.59% (active); in the experiment on LOX IMVI melanoma, 23%; in the experiment with SK-MEL-28 melanoma it was 37.5%; in the experiment with SK-MEL-2 melanoma, 7.46% (active); in the experiment on EKVX NSCLC it was 24%. The growth was 33.3% in the experiment with SN12C renal; -6.42% (active) in the experiment with UO-31 renal; 3.38% (active) with TK-10 renal; 17.5% in the experiment on ACHN renal; 6.87% (active) in the experiment with CAKI-1 renal; 50.9% with A498 renal. In addition, the growth is 14.4% with CCRF-CEM leukemia and -0.248% (active) in the experiment with MOLT-4 leukemia.

Consider `COc1ccc(-c2nn(-c3cccc(Cl)c3)cc2-c2cc(-c3ccc(Br)cc3)nc(N)n2)cc1`, for which the growth is 81.4% in the experiment on HCT-15 colon; 86% in the experiment with HT29 colon; 96.9% in the experiment on SNB-75 CNS; 95.2% in the experiment on SNB-19 CNS; 97.5% in the experiment on U251 CNS; 80% in the experiment with PC-3 prostate. The growth in the experiment with SK-MEL-5 melanoma is 94.6%; in the experiment on UACC-62 melanoma, 85%; in the experiment on LOX IMVI melanoma, 98.7%; with SK-MEL-28 melanoma it was 103%; in the experiment with SK-MEL-2 melanoma, 99.7%; with EKVX NSCLC it was 92.3%. Further, the growth in the experiment with SN12C renal is 92.7%; with UO-31 renal, 76%; in the experiment on TK-10 renal, 104%; with ACHN renal it was 103%; in the experiment with CAKI-1 renal it was 77.3%; with A498 renal, 81.6%. The growth in the experiment on CCRF-CEM leukemia is 92.7%; in the experiment on MOLT-4 leukemia, 88.3%.

Turning to `O=C1/C=C/[C@@H](O)[C@@H]2C[C@@H](O)C[C@H]2/C=C/CCC[C@H](CCc2ccccc2)O1`, the growth in the experiment with HCT-15 colon was 11%; in the experiment with HT29 colon it was 3.12% (active); in the experiment with SNB-75 CNS, 28.9%; with SNB-19 CNS it was 31.4%; in the experiment with U251 CNS it was 20.1%; with PC-3 prostate it was 16.7%. In addition, the growth is -92.9% (active) in the experiment with SK-MEL-5 melanoma; 23.7% in the experiment with UACC-62 melanoma; -59.1% (active) in the experiment with LOX IMVI melanoma; -2.32% (active) in the experiment on SK-MEL-28 melanoma; -8.8% (active) with SK-MEL-2 melanoma; 8.4% (active) in the experiment on EKVX NSCLC. Also, the growth with SN12C renal was 11.8%; in the experiment on UO-31 renal, 14.7%; in the experiment with TK-10 renal it was -26% (active); in the experiment on ACHN renal, 7.03% (active); in the experiment with CAKI-1 renal, -8.69% (active); in the experiment on A498 renal, -28.2% (active). Besides, the results for the growth with CCRF-CEM leukemia and in the experiment on MOLT-4 leukemia were 13.1% and 9.48% (active), respectively.

On to `O=C1c2ccc3c4c5ccc(c24)C(=O)N1CCCOCCCCOCCCNCc1ccc(cc1)CNCCCOCCCCOCCCN(C3=O)C5=O`, for which the growth is -41% (active) in the experiment with HCT-15 colon; -18.7% (active) in the experiment with HT29 colon; 98.1% with SNB-75 CNS; -2.17% (active) in the experiment on SNB-19 CNS; -78.3% (active) in the experiment with U251 CNS; 6.2% (active) in the experiment with PC-3 prostate. The growth was -99.9% (active) in the experiment with SK-MEL-5 melanoma; -90.3% (active) in the experiment with UACC-62 melanoma; -87.8% (active) in the experiment on LOX IMVI melanoma; -24.1% (active) in the experiment with SK-MEL-28 melanoma; -35.8% (active) in the experiment on SK-MEL-2 melanoma; -63.1% (active) in the experiment with EKVX NSCLC. Besides, the growth is -82.9% (active) in the experiment on SN12C renal; 64.7% in the experiment with UO-31 renal; 21.6% in the experiment with TK-10 renal; -65.7% (active) with ACHN renal; -1.05% (active) with CAKI-1 renal; 93.7% with A498 renal. The growth was -0.763% (active) with CCRF-CEM leukemia and -12.3% (active) in the experiment on MOLT-4 leukemia.

As to `CCN(CC)Cc1cc(C=C2C(=O)NC(=S)NC2=O)cc(OC)c1O`, the growth in the experiment on HCT-15 colon was 105%; in the experiment with HT29 colon it was 108%; in the experiment with SNB-75 CNS, 99.1%; with SNB-19 CNS it was 98.6%; in the experiment with U251 CNS, 98.6%; with PC-3 prostate, 102%. The growth was 106% with SK-MEL-5 melanoma; 96.5% in the experiment on UACC-62 melanoma; 105% with LOX IMVI melanoma; 107% in the experiment on SK-MEL-28 melanoma; 119% with SK-MEL-2 melanoma; 106% with EKVX NSCLC. In addition, the growth in the experiment on SN12C renal is 100%; with UO-31 renal, 90.1%; with TK-10 renal it was 110%; in the experiment on ACHN renal, 107%; with CAKI-1 renal, 99.3%; with A498 renal, 98.8%. Besides, the growth is 104% in the experiment on CCRF-CEM leukemia and 108% in the experiment on MOLT-4 leukemia.

Regarding `CC(C)c1ccc(Cc2cnc(NC(=O)c3cc(Br)cs3)s2)cc1`, the growth was 21.6% in the experiment with HCT-15 colon; 7.43% (active) with HT29 colon; -3.65% (active) in the experiment on SNB-75 CNS; 42.9% in the experiment with SNB-19 CNS; 18.6% in the experiment with U251 CNS; 26.7% with PC-3 prostate. In addition, the growth in the experiment with SK-MEL-5 melanoma was 10.1%; in the experiment on UACC-62 melanoma, 42.5%; in the experiment on LOX IMVI melanoma, 41.3%; in the experiment on SK-MEL-28 melanoma, 53.5%; with SK-MEL-2 melanoma, 23.7%; in the experiment with EKVX NSCLC it was 43.9%. Also, the growth is 49.7% in the experiment with SN12C renal; 55% with UO-31 renal; 46.7% in the experiment on TK-10 renal; 41.6% with ACHN renal; 31.3% in the experiment with CAKI-1 renal; 18.8% in the experiment with A498 renal. Further, the figures for the growth in the experiment with CCRF-CEM leukemia and in the experiment on MOLT-4 leukemia were 20% and 43.2%, respectively.

On to `O=S(=O)(c1ccccc1)n1cc2c(c1)-c1nc(Nc3ncccn3)sc1CC2`, for which the growth is 68.7% in the experiment with HCT-15 colon; 66.2% in the experiment on HT29 colon; -16% (active) with SNB-75 CNS; 78.5% with SNB-19 CNS; 46.2% in the experiment with U251 CNS; 65.5% in the experiment on PC-3 prostate. Besides, the growth in the experiment on SK-MEL-5 melanoma is 35.4%; with UACC-62 melanoma, 63.6%; in the experiment with LOX IMVI melanoma, 10.1%; in the experiment on SK-MEL-28 melanoma it was 73.9%; in the experiment with SK-MEL-2 melanoma, 65.2%; in the experiment on EKVX NSCLC, 72.4%. The growth was 57.2% in the experiment with SN12C renal; 41.3% in the experiment with UO-31 renal; 64.3% in the experiment with TK-10 renal; 22.9% in the experiment on ACHN renal; 66.8% with CAKI-1 renal; 43.7% with A498 renal. Also, the figures for the growth in the experiment with CCRF-CEM leukemia and in the experiment with MOLT-4 leukemia were 73.1% and 83.7%, respectively.

Turning to `COc1ccc(NC(=O)c2sc3nc(C)c(C(=O)/C=C/c4ccccc4)cc3c2N)cc1`, the growth in the experiment with HCT-15 colon was 0.101% (active); in the experiment on HT29 colon, 0.196% (active); in the experiment with SNB-75 CNS, 12.2%; in the experiment on SNB-19 CNS, 10.6%; with U251 CNS, 1.8% (active); in the experiment with PC-3 prostate it was 52.6%. Also, the growth in the experiment with SK-MEL-5 melanoma was 74.3%; in the experiment with UACC-62 melanoma, 51.8%; in the experiment with LOX IMVI melanoma, -74.7% (active); with SK-MEL-28 melanoma it was 85.7%; with SK-MEL-2 melanoma, 88.7%; with EKVX NSCLC it was 87.1%. Further, the growth in the experiment on SN12C renal is 17.6%; in the experiment on UO-31 renal, 17.7%; in the experiment with TK-10 renal, 80.5%; with ACHN renal, 50.3%; in the experiment with CAKI-1 renal, 29%; in the experiment with A498 renal, 21%. Also, the figures for the growth in the experiment with CCRF-CEM leukemia and in the experiment on MOLT-4 leukemia were 3.56% (active) and 27.6%, respectively.
